Results as given in article PMC4552634, “A New Set of Chemical Starting Points with Plasmodium falciparum Transmission-Blocking Potential for Antimalarial Drug Discovery” (PLoS ONE, 2015).
Where two headings read alike, the source gives them in different places. In all, about 13,000 compounds went through this assay and about 3,200 (25%) showed an effect of 50% or more. This is one part of the list.

System: P. falciparum stage V gametocytes
Design: BacTiter-Glo ATP luminescence viability of purified stage V gametocytes in 384-well plates, per cent inhibition versus DMSO
Conditions: 48 h, 5 µM, inhibitor

Compound | % Inhibition [%] | % Inhibition (% Inhibition) [%]
CC(C)(C)c1ccc(CN2CCC(NC(=O)c3ccc(-c4ccccc4F)s3)CC2)cc1 [TCMDC-134349] | 3.235 | –
C[C@@H](N)C#Cc1cc2c(Nc3ccc(OCc4cccc(F)c4)c(Cl)c3)ncnc2s1 [TCMDC-134655] | 18.43 | –
COc1ccc2nccc([C@@H](O)CN3CCC(NCCc4c[nH]c5ccccc45)CC3)c2c1 [TCMDC-140938] | 7.162 | –
Cc1cccc2[nH]c(-c3ccc(-c4cccc(CNCc5ccccc5)c4)cc3)nc12 [TCMDC-132707] | -22.49 | –
O=C(/C=C/c1c(Cl)cccc1Cl)NC1CCC(CN2CCC(c3c[nH]c4ccccc34)CC2)CC1 (centres unmarked) [TCMDC-139858] | – | -12.84
CN(C)CCCOc1c(C(C)(C)C)cc(-c2cc(C(C)(C)C)c(OCCCN(C)C)c(C(C)(C)C)c2)cc1C(C)(C)C [TCMDC-131822] | 59.94 | –
COc1cc2ncnc(Nc3ccc(OC(F)(F)c4ccccc4)cc3)c2cc1OC [TCMDC-131925] | 12 | –
CCC(CC)(Cc1ccccc1)NC(=O)[C@H](CC1CCCCC1)Nc1ccc(C#N)c2ccccc12 [TCMDC-136634] | -0.7992 | –
O=C(Nc1ccccc1OC(F)(F)F)NC1CCC(CN2CCC(c3c[nH]c4ccccc34)CC2)CC1 (centres unmarked) [TCMDC-140203] | – | -4.21
Cc1cccc(NC(=O)N(Cc2cc3cc(C)cc(C)c3[nH]c2=O)C2CC2)c1 [TCMDC-123651] | 4.214 | –
Oc1ccc(CCNc2nc(NCCOc3ccccc3-c3ccccc3)nc(N3CCNCC3)n2)cc1 [TCMDC-134131] | -22.6 | –
COc1ccc(-c2c(-c3ccc(OCc4ccccc4)cc3O)n[nH]c2C(F)(F)F)cc1 [TCMDC-124771] | -11.85 | –
Oc1ccc(CCNCCCCCCNCCc2ccc(Br)cc2)cc1O [TCMDC-131263] | 95.59 | –
O=C(NCC1CCN(CCN2CCc3ccc4c(c3C2)OCO4)CC1)c1ccc(-c2ccc(C(F)(F)F)cc2)cc1 [TCMDC-138834] | -19.42 | –
Cc1[nH]c2ccccc2c1C1=CCN(CC2CC2C(=O)c2ccccc2)CC1 (centres unmarked) [TCMDC-136870] | 56.06 | –
N#Cc1ccc2[nH]cc(CN3CCC4(CC3)CN(CCNCc3ccccc3)C(=O)O4)c2c1 [TCMDC-136732] | -34.87 | –
CNC(=O)Cc1ccc(C(=O)Nc2cccc(-c3ccc(-c4nc5cccc(C)c5[nH]4)s3)c2)cc1 [TCMDC-137076] | -37.06 | –
FC(F)(F)c1ccc(NC(=S)NC2CCC(CN3CCC(c4c[nH]c5ccccc45)CC3)CC2)cc1 (centres unmarked) [TCMDC-140198] | – | 109.8
Clc1cc(Nc2ncnc3cc(C#C[C@H]4CCCN4)sc23)cc2[nH]c(Cc3ccccc3)nc12 [TCMDC-134519] | 58.91 | –
COc1cccc2cc(C(=O)N[C@@H](CC(C)C)C(=O)N[C@H](C=NN3CC(=O)NC3=O)CC(C)C)oc12 [TCMDC-136063] | 6.388 | –
O=C1C2C3SC(c4c3ccc3ccccc43)C2C(=O)N1c1ccccc1 (centres unmarked) [TCMDC-123946] | -5.395 | –

Compound | % Inhibition [%] | % Inhibition (% Inhibition) [%]
O=C(/C=C/c1c(Cl)cccc1Cl)NC1CCC(CN2CCC(c3c[nH]c4ccccc34)CC2)CC1 (centres unmarked) [TCMDC-139856] | – | 7.287
Cc1ccc(NC(=O)c2cccc(CN3CCCN(Cc4cccc(O)c4)CC3)c2)cc1C [TCMDC-135979] | 91.29 | –
O=C(NC1CC1)c1cnc(N2CCC(Oc3ccc(Cl)cc3)CC2)c(Cl)c1 [TCMDC-134040] | 28.34 | –
OC(CNc1ccnc(Nc2ccc(Cl)cc2)n1)c1cccc(C(F)(F)F)c1 (stereo not drawn) [TCMDC-136587] | 30.58 | –
c1ccc(-c2csc(Nc3nc4cc5c(cc4s3)OCO5)n2)nc1 [TCMDC-124550] | 41.05 | –
O=C(Nc1ccccc1OC(F)(F)F)NC1CCC(CN2CCC(c3c[nH]c4ccccc34)CC2)CC1 (centres unmarked) [TCMDC-140185] | – | -31.33
O=c1cc(NCCCNC(c2ccccc2)c2ccc(Cl)c(Cl)c2)[nH]c2ccccc12 (stereo not drawn) [TCMDC-139318] | 54.86 | –
COc1ccc(S(=O)(=O)N2CCC(NS(=O)(=O)c3ccc(F)cc3)CC2)cc1 [TCMDC-123512] | 11.24 | –
Cc1nn(CC(C)C)c2sc(C(=O)Nc3nc(-c4ccccn4)cs3)cc12 [TCMDC-125461] | 62.82 | –
O=C(Nc1ccccc1Cl)NC1CCC(CN2CCC(c3c[nH]c4ccccc34)CC2)CC1 (centres unmarked) [TCMDC-140176] | – | -4.106
CN1CCN(c2ccnc3ccc(NC(=O)Nc4ccc(-c5ccncc5)c5ccccc45)cc23)CC1 [TCMDC-139251] | -4.793 | –
c1cc(-c2ccc(CN3CCCCC3)cc2)cc(-c2nc3ccccc3[nH]2)c1 [TCMDC-133917] | -5.733 | –
CC(=O)N1Cc2ccccc2C1=O [TCMDC-131706] | 7.417 | –
COc1cc2c(cc1OC)CN(CCCCc1ccc(NC(=O)c3cc(Cl)cc(Cl)c3)cc1)CC2 [TCMDC-138174] | -15.17 | –
O=C(Nc1cc(C(F)(F)F)cc(C(F)(F)F)c1)NC1CCC(CN2CCC(c3c[nH]c4ccccc34)CC2)CC1 (centres unmarked) [TCMDC-140199] | – | -51.42
Cc1cccn2c(=O)c3cc(C(=O)NC(C)c4ccccc4)c(=N)n(CCN4CCOCC4)c3nc12 (centres unmarked) [TCMDC-125137] | 27.67 | –
Cc1nc2ccccc2n1C1CC2CCC(C1)N2Cc1nccn1-c1ccccc1 (centres unmarked) [TCMDC-134167] | -3.664 | –
COc1cccc(-c2nn(C)c3sc(C(=O)NCCN(C)Cc4ccccc4)cc23)c1 [TCMDC-123583] | -8.796 | –
O=C(C1CCN(c2nnnn2-c2ccccc2)CC1)N1CCc2ccccc2C1 [TCMDC-123642] | 26.99 | –
COc1cc2nc(Nc3ccc(Oc4ccccc4)cc3)nc(Nc3ccc(Oc4ccccc4)cc3)c2cc1OC [TCMDC-138238] | -17.62 | –
FC(F)(F)c1ccc(NC(=S)NC2CCC(CN3CCC(c4c[nH]c5ccccc45)CC3)CC2)cc1 (centres unmarked) [TCMDC-140178] | – | 78.37

Compound | % Inhibition [%] | % Inhibition (% Inhibition) [%]
CC(=O)Nc1ccc(CN(Cc2ccc(F)cc2)Cc2ccc3c(c2)OCO3)cc1 [TCMDC-140255] | 12.12 | –
CCOc1ccc(CN(CCc2ccc3c(c2)OCO3)Cc2cc(OC)ccc2O)cc1 [TCMDC-125607] | 58.7 | –
O=C(NC1CCC(CN2CCC(c3c[nH]c4ccccc34)CC2)CC1)c1cc(-c2ccc(F)cc2F)ccc1O (stereo not drawn) [TCMDC-139894] | -31.8 | –
c1cncc(CN2CCCN(c3ccc4c(c3)CCN(Cc3ccc(-c5ncc[nH]5)cc3)CC4)CC2)c1 [TCMDC-136551] | -8.506 | –
CC(C)C1C(O)=C(c2ccc3ccccc3c2)C(=O)N1Cc1cccc(F)c1 (stereo not drawn) [TCMDC-141811] | 28.08 | –
COc1ccc(CNc2ccnc(-n3cnc4cc(C)c(C)cc43)n2)cc1Cl [TCMDC-135878] | 49.39 | –
CC1(C)N=C(N)N=C(N)N1OCCCc1ccccc1 [TCMDC-131689] | 3.846 | –
O=C(Nc1ccccc1Cl)NC1CCC(CN2CCC(c3c[nH]c4ccccc34)CC2)CC1 (centres unmarked) [TCMDC-140196] | – | 17.3
O=S(=O)(NCCN1CCCC1)c1ccc(-c2ccc(CNCc3ccccc3)cc2)cc1 [TCMDC-132228] | 101.6 | –
O=C(O)C(F)(F)F.c1ccc2[nH]c(-c3ccc(-c4ccc(CN5CCN(CCN6CCOCC6)CC5)cc4)cc3)nc2c1 [TCMDC-133928] | -28.02 | –
O=C(Nc1cc(C(F)(F)F)cc(C(F)(F)F)c1)NC1CCC(CN2CCC(c3c[nH]c4ccccc34)CC2)CC1 (centres unmarked) [TCMDC-140180] | – | 75.46
c1cc(CNCCN2CCNCC2)cc(-c2ccc(-c3nc4ccccc4[nH]3)cc2)c1 [TCMDC-132861] | 85.05 | –
Oc1ccc(CCCNc2nc(NCc3cccc4ccccc34)nc(N3CCNCC3)n2)cc1 [TCMDC-133394] | 8.629 | –
Cc1cc(N[C@@H](CC(C)C)C(=O)NCc2cccc(F)c2)nc(Nc2ccccc2)n1 [TCMDC-134737] | -10.43 | –
CCOC(=O)c1c(SCc2cccc(F)c2F)[nH]c2ccccc2c1=O [TCMDC-141118] | 58.44 | –
CCOc1c(Cl)cc(Cl)cc1CNCCCNc1nc2ccccc2[nH]1 [TCMDC-140104] | 21.3 | –
CCCCCCCCc1c(C)[nH]c(C)c(C#N)c1=O [TCMDC-137431] | 44.76 | –
O=C(c1cc(-c2ccco2)[nH]n1)N1CCN(S(=O)(=O)c2ccc(Br)cc2)CC1 [TCMDC-124699] | -28.22 | –
O=C(C=Cc1cccc(Cl)c1Cl)NC1CCC(CN2CCC(c3c[nH]c4ccccc34)CC2)CC1 (centres unmarked) [TCMDC-139910] | – | 41.2
CCCNCc1ccc(-c2ccc(CN(CCOC)C(=O)c3cscn3)cc2)nc1 [TCMDC-141525] | 101.5 | –
